Data reported in PubChem BioAssay (NCATS).
Records with an inconclusive call do not appear. Where a structure was tested more than once in an assay, its records may differ in their call. Active and inactive are the calls of the source. The call rests on the fitted dose curve; in most records, active means well fitted inhibition curve with a large enough effect; inconclusive means small, poorly fitted or top-dose-only effect; inactive means flat fitted curve, though single readings scatter.

Experiment: qHTS for Inhibitors of Plasmodium falciparum (7G8) proliferation (AID 504316); further: nearly all actives have a fitted effect of over 65% in size
Conditions: P. falciparum 7G8 in erythrocytes, SYBR Green DNA, 72 h; series mostly up to 6.7 µM
In short: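 Erythrocytes infected with P. falciparum line (0.3% parasitemia, 2.5% hematocrit final) incubated with compounds 72 h at 37 °C, 5% CO2; SYBR Green lysis buffer added, fluorescence read next day. Normalized to 0.29 uM artemisinin and DMSO.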
Potency means the concentration at half of the fitted maximal effect.

Potency, inactive:
COc1cccc(CO[C@H]2C=C[C@@H](c3ccccc3)O[C@H]2COC(C)=O)c1
COC1=C[C@H](C(=O)N[C@H]2CCCC[C@H]2NC(C)=O)[C@H](C)[C@@H](c2ccccc2)CC1=O
Cc1c(O)c(=O)ccn1Cc1ccccc1
COC(=O)CCCC1=CC2=C(c3ccccc3)C(=O)C(C)(OC(=O)C3CCCC3)C(=O)C2=CN1Cc1ccc(OC)cc1 (centres undefined)
COC(=O)CCCC1=CC2=C(c3ccccc3)C(=O)C(C)(OC(=O)C3CCCC3)C(=O)C2=CN1c1ccc(OC)cc1 (centres undefined)
COc1cc(CO[C@H]2C=C[C@@H](c3ccccc3)O[C@H]2CO)cc(OC)c1
Cn1c(-c2ccccc2)c(O)c(=O)c2ccccc21
CCCCC1=CC2=C(c3ccco3)C(=O)C(C)(OC(=O)c3ccc(OC)cc3)C(=O)C2=CN1C(CO)CO (centres undefined)
CNc1ccccc1C(=O)OCC(C)=O
CC1=C2[C@H](O)[C@H]([C@@H](C)C(=O)NCCC(C)C)CC[C@@]2(C)C=CC1=O
COC(=O)c1ccc(CN2C(=O)[C@]3(OCCC=C[C@@H]3C)c3cc(OC)ccc32)cc1
CCN1C(=NCc2cccc(C(F)(F)F)c2)NC(c2cccs2)C(C(=O)OC)=C1C (centres undefined)
CC1(OC(=O)C2CCCC2)C(=O)C=C2C=C(c3ccsc3)N(Cc3ccccc3)C=C2C1=O (centres undefined)
C=CCN1c2ccccc2[C@]23CCC(=O)N(CCOC)C2=NC(C(=O)OC)=C(C(=O)OC)[C@H]13
CC1=C(C)CC(c2ccccc2)C(C(=O)c2ccccc2O)C1 (centres undefined)
COc1cccc([C@@H]2Oc3ccc(Br)cc3C(=O)[C@@H]2OC(=O)N[C@H]2CCCc3ccccc32)c1
CC(C)(C)OC(=O)N1CCC[C@@H]1C(O)(c1ccccc1)c1ccccc1
C=CCN1C(=O)[C@]2(O[C@H](C)CC3=CCCC32)c2c(Br)cccc21 (some centres undefined)
N#CCCN(CC#Cc1ccccc1)OCc1ccccc1
CC(CCC(=O)OC[C@H]1O[C@H](C#Cc2ccccc2)C=C[C@H]1Oc1ccc(C)cc1)=NO[C@H](C)c1cn([C@@H]2COC[C@@H]2O)nn1
CC1(OC(=O)C2CCCC2)C(=O)C=C2C=C(c3ccsc3)N(C3CCCCC3)C=C2C1=O (centres undefined)
Cc1ccc(S(=O)(=O)n2c3ccccc3c3nnc(C(=O)c4ccccc4)nc32)cc1

Potency, 1.69 µM (active) and inactive:
CCCCCCCC1=Cc2ccccc2C(CC(C)=O)N1C(=O)OC (centres undefined)

Potency, active:
CC(C)=CCN1C(=O)[C@@]2(CC(C)=C[C@@H](COCc3ccccc3)O2)c2ccccc21 1.9 µM
CCc1cc2c(nc1CC)CCN(CCC(C)=NOC[C@@H](O)COCc1ccco1)C2 1.51 µM
C=CCNC(=O)N1CCc2nc(-c3ccc(OC)cc3C)c3c(c2C1)CO[C@@H](c1ccccc1)C3 1.51 µM
COc1cccc([C@@H]2Oc3ccc(OC)cc3C[C@@H]2OC(=O)N[C@H]2CCCc3ccccc32)c1 1.51 µM
O=C1CCCC=C1[C@@H](O)CCOC(c1ccccc1)(c1ccccc1)c1ccccc1 1.69 µM
COc1ccc(O[C@H]2C=C[C@@H](c3ccccc3)O[C@H]2CON=C2c3cc(OC)ccc3O[C@H](c3cccc(OC)c3)[C@H]2O)cc1 1.69 µM
